Assay results from PubChem BioAssay (Tox21).
Where “and” joins values, the source holds several entries; their conditions need not be identical. Equal values may be shown once. A number with no mark means an inactive call. Results filed as inconclusive are left out. Calls of active or inactive are those of the source. The call rests on the fitted dose curve. Positions of bridges follow the written chain, without caps; N, C: chain ends. Non-standard residues stand in square brackets, D forms with d. Residues, ends and D or L forms follow the SMILES beside them. hArg = N=C(N)NCCCC[C@H](N)C(=O)O; Mpa = O=C(O)CCS

The compounds below were run against Acetylcholinesterase (Homo sapiens) (UniProt P22303) (assay: Acetylcholinesterase (AChE) small molecule antagonists: fluorescence cell-based qHTS assay (AID 1347398; further: nearly all actives have a fitted effect of over 50% in size; further: potency means the concentration at half of the fitted maximal effect)). Conditions: SH-SY5Y cells; Potency: AChE activity; outcome: AChE activity; series mostly up to 115 µM; activity change, negative = inhibition: at the top concentration.
Procedure, shortened: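 Cellular AChE activity read as thiocholine from acetylthiocholine hydrolysis, detected by Thiolite Green fluorescence at 490/520 nm after 40 min at room temperature. Compounds were pre-incubated 30 min at 37 C on adherent SH-SY5Y cells.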
On the % scale 0 is the no-effect control and ±100 the full control effect.

Acetylcholinesterase (Homo sapiens), sequence (P22303 whole entry, looked up): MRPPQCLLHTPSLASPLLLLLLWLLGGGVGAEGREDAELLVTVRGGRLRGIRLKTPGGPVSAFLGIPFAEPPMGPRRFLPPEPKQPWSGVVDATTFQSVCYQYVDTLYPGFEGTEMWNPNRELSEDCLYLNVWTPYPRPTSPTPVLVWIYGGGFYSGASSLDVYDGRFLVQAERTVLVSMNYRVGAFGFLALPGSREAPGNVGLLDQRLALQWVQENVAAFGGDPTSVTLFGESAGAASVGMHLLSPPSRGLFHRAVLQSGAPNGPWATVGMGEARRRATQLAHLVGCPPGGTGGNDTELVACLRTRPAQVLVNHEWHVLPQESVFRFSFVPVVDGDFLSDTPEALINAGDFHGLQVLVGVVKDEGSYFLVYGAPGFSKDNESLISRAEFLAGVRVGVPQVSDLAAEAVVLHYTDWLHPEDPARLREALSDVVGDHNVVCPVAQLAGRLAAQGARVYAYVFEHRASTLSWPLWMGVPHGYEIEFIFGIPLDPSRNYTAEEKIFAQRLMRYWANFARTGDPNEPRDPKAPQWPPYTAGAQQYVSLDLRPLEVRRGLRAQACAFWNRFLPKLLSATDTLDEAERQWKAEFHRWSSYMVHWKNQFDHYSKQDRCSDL

Row | SMILES | Potency | activity change, negative = inhibition | outcome
1 | CCCCC1(COC(=O)CCC(=O)O)C(=O)N(c2ccccc2)N(c2ccccc2)C1=O | inactive |  | 
2 | CC(C)Cn1cnc2c1c(=O)n(C)c(=O)n2C |  | 2.75% [at 53.7 µM] | 
3 | CC(C)(C)C(=O)CCc1ccc(Cl)cc1 |  | -2.2% | 
4 | COc1c(Cl)c(Cl)c(Cl)c(Cl)c1Cl | inactive |  | 
5 | CCCC(=O)O[C@]1(C(=O)CO)CC[C@H]2[C@@H]3CCC4=CC(=O)CC[C@]4(C)[C@H]3[C@@H](O)C[C@@]21C |  | -1.1% [at 53.7 µM] | 
6 | O=C(O)c1ccc(C(=O)O)cc1 | inactive |  | 
7 | CC(=O)OCC(C)C |  | -6.96% | 
8 | C=CCNc1nc(NCC=C)nc(N2CCN(C(c3ccc(F)cc3)c3ccc(F)cc3)CC2)n1 |  |  | inactive
9 | CCCCNC(=S)NCCCC |  | 0.954% | 
10 | CC(C)(C)CC(=O)OCC(=O)[C@@]1(O)CC[C@H]2[C@@H]3CCC4=CC(=O)C=C[C@]4(C)[C@H]3[C@@H](O)C[C@@]21C |  | 9.55% [at 53.7 µM] | 
11 | C=C(C)C(=O)OCCOCCOCCOCCOC(=O)C(=C)C |  | 0.33% | 
12 | On1nnc2ccccc21 |  | 0.316% | 
13 | CC(C)OC=O | inactive |  | 
14 | CCOC(/C=C(\C)CCC=C(C)C)OCC |  | 3.79% | 
15 | Clc1ccccn1 | inactive |  | 
16 | CC(=O)CC(=O)Nc1ccc(C)cc1C |  | 2.75% | 
17 | CC(=O)c1ccc(C)cc1 |  | 0.573% | 
18 | Cc1cc(=O)n(-c2ccccc2)n1C | inactive |  | 
19 | O=C(O)c1ccccc1Cl |  | 21.5% | 
20 | NC(=O)[C@@H]1CSSCCC(=O)N[C@@H](CCCCN=C(N)N)C(=O)NCC(=O)N[C@@H](CC(=O)O)C(=O)N[C@@H](Cc2c[nH]c3ccccc23)C(=O)N2CCC[C@H]2C(=O)N1 ([Mpa][hArg]GDWPC-NH2; disulfide 1-7) |  | 4.52% [at 53.7 µM] | 

Row | SMILES | Potency | activity change, negative = inhibition | outcome
21 | O=C1OC2(c3ccc(O)cc3Oc3cc(O)ccc32)c2ccc(N=C=S)cc21 |  | 19% | 
22 | CC1(C)O[C@@H]2C[C@H]3[C@@H]4CCC5=CC(=O)C=C[C@]5(C)[C@@]4(F)[C@@H](O)C[C@]3(C)[C@]2(C(=O)CO)O1 | inactive |  | 
23 | CCCCCCc1ccc(-c2ccc(C#N)cc2)cc1 |  | -1.44% | 
24 | OC[C@H]1O[C@H](O[C@H]2O[C@H](CO)[C@@H](O)[C@H](O)[C@H]2O)[C@H](O)[C@@H](O)[C@@H]1O |  | 10.6% | 
25 | CCOC(=O)C(C#N)=C(c1ccccc1)c1ccccc1 | inactive |  | 
26 | S=C([S-])NCCNC(=S)[S-].S=C([S-])NCCNC(=S)[S-].[Mn+2].[Zn+2] | 30.9 µM (active) |  | 
27 | Cc1nc2ccccc2s1 |  | 4.22% | 
28 | c1cc(C(c2ccc(OCC3CO3)cc2)c2ccc(OCC3CO3)cc2)ccc1OCC1CO1 (stereo not given) |  | 1.5% | 
29 | CC1(C)C(=O)N(Br)C(=O)N1Br |  | 4.18% | 
30 | CCCCCCCCCCCCC(=O)O |  | -8.93% | 
31 | C=CCOC(=O)CCCCCCCC |  | -1.25% | 
32 | CCNc1cccc(C)c1 | inactive |  | 
33 | Cc1cc(N)n(-c2ccccc2)n1 |  | 3.49% | 
34 | FC(F)(F)C(Cl)Br (stereo not given) | inactive |  | 
35 | CCOC(=O)c1ccc(I)cc1 |  | -0.106% | 
36 | COc1c(Cl)ccc(Cl)c1C(=O)O | inactive |  | 
37 | CCCCCCCC/C=C\CCCCCCCC(=O)OC[C@@H](O)[C@H]1OC[C@H](O)[C@H]1O |  | -15.1% | 
38 | O=C(/C=C/c1ccc([N+](=O)[O-])cc1)c1ccccc1 |  | -1.78% | 
39 | CC(=O)C(=O)CC(C)C |  | -1.66% | 
40 | CCCCCCCCCCCCCC[N+](C)(C)C | 61.1 µM (active) and 39.9 µM (active) |  | 

The compounds below were run against Acetylcholinesterase (Homo sapiens) (UniProt P22303) (assay: Acetylcholinesterase (AChE) small molecule antagonists: enzyme-based qHTS assay with human liver microsomes (AID 1347399; further: nearly all actives have a fitted effect of over 60% in size)). Conditions: Potency: qHTS inhibition; outcome: qHTS inhibition; series mostly up to 115 µM; activity change, negative = inhibition: at the top concentration.
Procedure, shortened: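 Recombinant human AChE (50 mU/mL in the enzyme mix) and human liver microsomes (0.25 mg/mL final) were preincubated with compound and NADPH (0.25 mg/mL final) for 30 min at 37 C. Acetylthiocholine/DTNB was then added; thiocholine was read colorimetrically after 10 min at room temperature.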

Row | SMILES | Potency | activity change, negative = inhibition | outcome
41 | CCCCC1(COC(=O)CCC(=O)O)C(=O)N(c2ccccc2)N(c2ccccc2)C1=O | inactive |  | 
42 | CC(C)Cn1cnc2c1c(=O)n(C)c(=O)n2C |  | 1.17% [at 53 µM] | 
43 | CC(C)(C)C(=O)CCc1ccc(Cl)cc1 |  | -0.0801% | 
44 | COc1c(Cl)c(Cl)c(Cl)c(Cl)c1Cl | inactive |  | 
45 | CCCC(=O)O[C@]1(C(=O)CO)CC[C@H]2[C@@H]3CCC4=CC(=O)CC[C@]4(C)[C@H]3[C@@H](O)C[C@@]21C |  | 0.672% [at 53 µM] | 
46 | O=C(O)c1ccc(C(=O)O)cc1 | inactive |  | 
47 | CC(=O)OCC(C)C |  | 0% | 
48 | C=CCNc1nc(NCC=C)nc(N2CCN(C(c3ccc(F)cc3)c3ccc(F)cc3)CC2)n1 |  |  | inactive
49 | CCCCNC(=S)NCCCC |  | -5.48% | 
50 | CC(C)(C)CC(=O)OCC(=O)[C@@]1(O)CC[C@H]2[C@@H]3CCC4=CC(=O)C=C[C@]4(C)[C@H]3[C@@H](O)C[C@@]21C |  | -0.42% [at 53 µM] | 
51 | C=C(C)C(=O)OCCOCCOCCOCCOC(=O)C(=C)C |  | -0.291% | 
52 | On1nnc2ccccc21 |  | 2.62% | 
53 | CC(C)OC=O | inactive |  | 
54 | CCOC(/C=C(\C)CCC=C(C)C)OCC |  | -0.812% | 
55 | Clc1ccccn1 | inactive |  | 
56 | CC(=O)CC(=O)Nc1ccc(C)cc1C |  | 0.229% | 
57 | CC(=O)c1ccc(C)cc1 |  | 0.309% | 
58 | Cc1cc(=O)n(-c2ccccc2)n1C | inactive |  | 
59 | O=C(O)c1ccccc1Cl |  | -2.91% | 
60 | NC(=O)[C@@H]1CSSCCC(=O)N[C@@H](CCCCN=C(N)N)C(=O)NCC(=O)N[C@@H](CC(=O)O)C(=O)N[C@@H](Cc2c[nH]c3ccccc23)C(=O)N2CCC[C@H]2C(=O)N1 ([Mpa][hArg]GDWPC-NH2; disulfide 1-7) |  | 0.812% [at 53 µM] | 

Row | SMILES | Potency | activity change, negative = inhibition | outcome
61 | O=C1OC2(c3ccc(O)cc3Oc3cc(O)ccc32)c2ccc(N=C=S)cc21 |  | 19.2% | 
62 | CC1(C)O[C@@H]2C[C@H]3[C@@H]4CCC5=CC(=O)C=C[C@]5(C)[C@@]4(F)[C@@H](O)C[C@]3(C)[C@]2(C(=O)CO)O1 | inactive |  | 
63 | CCCCCCc1ccc(-c2ccc(C#N)cc2)cc1 |  | -3.67% | 
64 | OC[C@H]1O[C@H](O[C@H]2O[C@H](CO)[C@@H](O)[C@H](O)[C@H]2O)[C@H](O)[C@@H](O)[C@@H]1O |  | 0.929% | 
65 | CCOC(=O)C(C#N)=C(c1ccccc1)c1ccccc1 | inactive |  | 
66 | S=C([S-])NCCNC(=S)[S-].S=C([S-])NCCNC(=S)[S-].[Mn+2].[Zn+2] |  | -19.5% [at 53 µM] | 
67 | Cc1nc2ccccc2s1 |  | -0.324% | 
68 | c1cc(C(c2ccc(OCC3CO3)cc2)c2ccc(OCC3CO3)cc2)ccc1OCC1CO1 (stereo not given) |  | 0.688% | 
69 | CC1(C)C(=O)N(Br)C(=O)N1Br |  | 0.291% | 
70 | CCCCCCCCCCCCC(=O)O |  | -4.27% | 
71 | C=CCOC(=O)CCCCCCCC |  | -0.149% | 
72 | CCNc1cccc(C)c1 | inactive |  | 
73 | Cc1cc(N)n(-c2ccccc2)n1 |  | -0.764% | 
74 | FC(F)(F)C(Cl)Br (stereo not given) | inactive |  | 
75 | CCOC(=O)c1ccc(I)cc1 |  | -1.29% | 
76 | COc1c(Cl)ccc(Cl)c1C(=O)O | inactive |  | 
77 | CCCCCCCC/C=C\CCCCCCCC(=O)OC[C@@H](O)[C@H]1OC[C@H](O)[C@H]1O |  | 1.46% | 
78 | O=C(/C=C/c1ccc([N+](=O)[O-])cc1)c1ccccc1 |  | 4.2% | 
79 | CC(=O)C(=O)CC(C)C |  | -0.166% | 
80 | CCCCCCCCCCCCCC[N+](C)(C)C | inactive |  | 
